From PubChem BioAssay (EPA / NIEHS)
The source holds several records for some structures; these can differ, active in one and inactive in another. Active and inactive are the calls of the source. The calls were made as follows: active = hit-call score of the fitted dose curve at least 0.9, where 1 is the maximum; inactive = score below 0.9.

Experiment: CCTE_Shafer_MEA_dev_spike_duration_mean: CCTE's Neural Network Formation Assay for Mean Spike Duration, Shafer Lab (AID 2284051);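 also: mean network spike duration pooled as area under curve over DIV 5 to 12 recordings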;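 as to AC50: potency for a decrease in mean network spike duration versus DMSO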
Summary of the method: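 With DMSO as baseline, loss of mean network spike duration was scored from extracellular recordings of rat cortical neurons on MEA plates. Exposure spanned plating to DIV 12; the four recording days were collapsed into one AUC value.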
In the case of `OCC(F)(F)C(F)(F)C(F)(F)C(F)F`, the outcome is reported as “inactive”.
With `CC(CCl)OP(=O)(OC(C)CCl)OC(C)CCl` (stereo not given) the AC50 was 50 µM (active) and the outcome was “inactive”.
For `O=C(O)C=C(C(F)(F)F)C(F)(F)F`, the outcome was “inactive”.
For `O=C(O)C(F)(F)C(F)(F)C(F)F`, the outcome was “inactive”.
In the case of `FC(F)(F)C(F)(F)C(F)(F)C(F)(F)C(F)(F)CCI`, the AC50 is reported as 15 µM (active).
In the case of `OCCCC(F)(F)C(F)(F)C(F)(F)F`, the outcome is reported as “inactive”.
For `O=C(O)C(F)(F)C(F)(F)C(F)(F)F`, the outcome was “inactive”.
For `Cc1ccc(S(=O)(=O)OCC(F)(F)C(F)(F)C(F)(F)C(F)(F)C(F)(F)C(F)F)cc1`, the outcome was “inactive”.
With `OCC(F)(F)C(F)(F)C(F)(F)C(F)(F)C(F)(F)C(F)F` the outcome was “inactive”.
For `O=C(O)C(F)(F)C(F)(F)C(F)(F)C(F)(F)C(F)(F)C(F)(F)C(F)(F)C(F)(F)Cl`, the outcome was “inactive”.
For `O=P(O)(O)OCCC(F)(F)C(F)(F)C(F)(F)C(F)(F)C(F)(F)C(F)(F)F`, the outcome was “inactive”.
In the case of `O=C(O)C(F)(F)C(F)(F)C(F)(F)C(F)(F)C(F)(F)C(F)(F)C(F)(F)C(F)(F)C(F)(F)C(F)F`, the outcome is reported as “inactive”.
With `OC[C@@H](O)[C@@H](O)[C@H](O)[C@@H](O)CO` the outcome was “inactive”.
With `NC(=O)C(F)(F)C(F)(F)C(F)(F)C(F)(F)F` the outcome was “inactive”.
With `O=S(=O)(OCCOC(F)(F)F)C(F)(F)F` the outcome was “inactive”.
In the case of `OCC(F)(F)C(F)(F)C(F)(F)F`, the outcome is reported as “inactive”.
With `COC(=O)CCC(F)(F)C(F)(F)C(F)(F)C(F)(F)F` the outcome was “inactive”.
For `N=C(N)C(F)(F)C(F)(F)C(F)(F)C(F)(F)C(F)(F)C(F)(F)C(F)(F)F`, the outcome was “inactive”.
For `CC(C)(C)C(=O)CC(=O)C(F)(F)C(F)(F)C(F)(F)F`, the AC50 was 26 µM (active).
